SMILES strings stand for the structures. The whole screen tested about 110,000 compounds, of which about 1,400 (1.3%) were called active.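 Rule for the calls: active = Z score or B-score, a plate-position-corrected score, falls beyond the plate's 99.7% confidence bounds, in either direction; inactive = both scores lie inside the 99.7% bounds.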 The full list was thinned out, with actives kept by preference.

The target in the test is Sodium-dependent dopamine transporter (Homo sapiens) (UniProt Q01959). Kind of test: modulators of human DAT uptake with cocaine – cell-based, LLC-PK1 hDAT, [14C]-dopamine uptake, MLSMR, cocaine antagonist project, primary screen (AID 449768).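 Note: scored against the spread of the other compound wells on the same plate.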 Conditions: LLC-PK1 hDAT cells, [14C]-dopamine uptake with cocaine IC80; at 10 µM; actives deviate in either direction.
Sodium-dependent dopamine transporter (Homo sapiens), sequence (Q01959 whole entry, looked up): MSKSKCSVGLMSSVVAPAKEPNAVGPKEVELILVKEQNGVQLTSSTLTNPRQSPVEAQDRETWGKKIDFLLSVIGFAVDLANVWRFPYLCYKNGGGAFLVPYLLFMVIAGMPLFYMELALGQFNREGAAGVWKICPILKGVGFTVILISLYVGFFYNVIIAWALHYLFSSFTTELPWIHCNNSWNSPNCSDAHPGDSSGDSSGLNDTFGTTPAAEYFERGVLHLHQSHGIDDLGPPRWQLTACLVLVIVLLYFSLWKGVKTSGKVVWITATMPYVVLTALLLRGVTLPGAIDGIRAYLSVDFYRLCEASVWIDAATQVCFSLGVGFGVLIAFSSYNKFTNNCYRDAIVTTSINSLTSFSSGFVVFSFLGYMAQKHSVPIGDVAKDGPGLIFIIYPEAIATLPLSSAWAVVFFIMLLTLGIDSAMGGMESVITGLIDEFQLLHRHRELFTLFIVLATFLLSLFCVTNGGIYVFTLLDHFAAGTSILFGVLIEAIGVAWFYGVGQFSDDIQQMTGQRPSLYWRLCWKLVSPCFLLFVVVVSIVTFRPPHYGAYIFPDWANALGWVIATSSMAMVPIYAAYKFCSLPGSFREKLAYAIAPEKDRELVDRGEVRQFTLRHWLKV
Regarding `NC(=O)CC(NC(=O)Cc1cccc2ccccc12)c1ccc(NCc2cc(F)ccc2F)c([N+](=O)[O-])c1` (configuration not stated), the B-score was 0.0495 (inactive).
To `Cc1ncn(C23CC4CC(CC(O)(C4)C2)C3)n1` belongs -8.14 (active); to `Cn1cc(CCC(=O)NCc2ccc3c(c2)OCO3)c2ccccc21`, 0.0949 (inactive); to `C[C@]1(C(=O)NCCc2c[nH]c3ccccc23)C=C[C@@H](Cc2ccccc2)N1C(=O)c1ccccc1`, 2.48 (active).
With `NCCCC[C@@H]1NC(=O)[C@H](CCC(=O)O)NC(=O)c2cc([N+](=O)[O-])cc(I)c2NCC[C@@H](C(N)=O)NC1=O` the figure was -0.534 (inactive); with `O=C(Nc1ccccc1[N+](=O)[O-])C1C(c2ccccc2)=C1c1ccccc1`, -0.499 (inactive).
With `Cc1ccc(S(=O)(=O)N2CCC(C(=O)NCC3CCCO3)CC2)cc1` (configuration not stated), the B-score is -0.801 (inactive).
As for `CCOc1ccc(-c2nnn(CC(=O)N3CCN(c4ccc(OC)cc4)CC3)n2)cc1OCC`, the B-score was -0.869 (inactive).
With `COc1ccc(S(=O)(=O)N2CCC(C(=O)N3CCc4ccccc4C3)CC2)cc1OC` the figure was 0.19 (inactive); with `COc1cc2[nH]c(=O)n(CCC(=O)NC3CCN(Cc4ccccc4)CC3)c(=O)c2cc1OC`, 3.31 (active).
With `COc1ccccc1NC(=O)CSc1nnc(C)n1CC1CCCO1` (configuration not stated) the figure was -0.675 (inactive).
To `COc1ccc(C2/C=C\CN(CC(C)C)CC(=O)N2Cc2ccc(F)cc2)cc1` (configuration not stated) belongs -0.0164 (inactive); to `COc1ccc(OCCCC(=O)Nc2nnc(C3CCCO3)s2)cc1` (configuration not stated), -0.0765 (inactive); to `COC(=O)CCCCCN1C(=O)NC(c2ccc(-c3ccccc3)cc2)C(C(=O)OCc2ccccc2)=C1C` (configuration not stated), -5.33 (active).
With `NC(=O)c1sc2nc3c(c(-c4ccccc4)c2c1N)CCC3`, the B-score was 0.0164 (inactive).
As to `CCCC[C@@H]1CN=C(N)N1CCc1cccc(F)c1`, the B-score is -0.00752 (inactive).
To `CCOC(=O)c1ccccc1NC(=O)c1c(N)n(C)c(=O)[nH]c1=O` belongs -0.18 (inactive).
For the compound `COc1cc2c(cc1OC)CN(C(=O)c1cc(=O)c3ccccc3o1)CC2`, the B-score was 3.91 (active).
With `CC(C)[C@@H]1NC(=O)c2cc([N+](=O)[O-])cc(I)c2NCCC[C@@H](C(=O)NC(CC(=O)O)C(N)=O)NC(=O)[C@H](CO)NC1=O` (some centres not stated) the figure was -0.454 (inactive); with `CCCCN1C(N)=NC[C@@H]1Cc1ccccc1`, -0.466 (inactive); with `CCS(=O)(=O)Nc1cc(C(=O)OC)ccc1C(=O)OC`, 6.13 (active).
To `COC(=O)CNC(=O)c1ccccc1[N+](=O)[O-]` belongs -0.561 (inactive).
With `C=CCSc1nnc2c(n1)-c1cccc3cccc-2c13` the figure was 0.0257 (inactive).
Take `COc1ccc(C#Cc2c(-c3ccc(OC)cc3)oc3ccc(-c4ccc5c(c4)OCO5)cc23)cc1`: the B-score was 0.0246 (inactive).
With `O=C(Nc1ccon1)c1cccc(Cl)c1` the figure was 0.0619 (inactive).
For `Cc1nc(-c2ccc(Cl)cc2)sc1C1(C)CC(c2ccccc2F)=NO1` (configuration not stated), the B-score is -0.519 (inactive).
With `Cc1ccc(NC(=O)CN2CCc3ccccc3C2)cc1` the figure was -0.0113 (inactive); with `Oc1c(Cl)cc(Cl)c(Cl)c1Cc1c(O)c(Cl)cc(Cl)c1Cl`, -5.94 (active).
With `C#Cc1ccc([C@@H]2C=C(C(=O)O)O[C@H](OCCCCO)C2)cc1`, the B-score is -0.622 (inactive).
To `CCCC[C@@H]1CN=C(N)N1CCCC` belongs 0.44 (inactive); to `CC(C)(C)n1nc(Cc2cccc3ccccc23)c(C#N)c1N`, -0.00603 (inactive); to `O=C(Nc1ccccc1F)c1cc(S(=O)(=O)N2CCCCC2)cs1`, 0.695 (inactive).
Regarding `CCc1ccc2ncc(C(=O)c3ccccc3)c(N3CCOCC3)c2c1`, the B-score was 2.66 (active).
With `COC(=O)c1ccc(C(NC(=O)OCc2ccccc2)/C(F)=C/[C@@H](C)C(=O)O)cc1` (some centres not stated) the figure was -0.297 (inactive).
Take `Cc1ccc(Cc2c(C)nc3nc(SCC(=O)NCCN4CCOCC4)nn3c2C)cc1`: the B-score was 2.86 (active).
For the compound `CCn1c(SCC(=O)Nc2nc3ccc(OC)cc3s2)nnc1-c1ccoc1C`, the B-score is 0.56 (inactive).
In the case of `Cc1nnc(NC(=O)Nc2ccc(Cl)c(Cl)c2)s1`, the B-score is -0.308 (inactive).
To `C#CCOCCOCCOCCNc1nc(N2CCN(C(=O)C([C@@H](C)CC)n3cc(C(N)COC(=O)C(F)(F)F)nn3)CC2)nc(N2CCN(C(=O)[C@H](Cc3ccc(O)cc3)n3cc(C(N)[C@H](C)CC)nn3)CC2)n1` (some centres not stated) belongs -0.939 (inactive); to `Nc1nnc(SCCN2C(=O)c3ccccc3S2(=O)=O)s1`, 2.06 (active).
With `COc1cc(C2C(C(=O)c3ccc(C)o3)=C(O)C(=O)N2Cc2cccnc2)ccc1O` (configuration not stated) the figure was -0.83 (inactive); with `C=CC(COCc1ccccc1)N(Cc1ccccc1)S(=O)(=O)c1ccccc1Br` (configuration not stated), -0.104 (inactive).
With `CCc1nnc(SCc2cccc(F)c2)nc1CC` the figure was -0.0254 (inactive).
On to `CCCCOC(=O)Nc1nccs1`, for which the B-score is 16.3 (active).
With `CC(=O)Oc1ccc(C(=O)Nc2nccs2)cc1` the figure was -1.53 (inactive); with `CCOC(=O)/C=C/CN(C(=O)OC(C)(C)C)S(=O)(=O)N1CC=CC1`, -1.8e-05 (inactive).
To `CCCc1nc2c(C)cc(-c3nc4ccccc4n3C)cc2n1Cc1ccc(-c2ccccc2C(=O)O)cc1` belongs 3.87 (active).
Consider `COC(=O)C1=C(C(=O)OC)[C@@H]2N(C)c3ccccc3[C@@]23C[C@@H](C(=O)OC)N(C(C)=O)C3=N1`, for which the B-score was -0.544 (inactive).
For `Cc1nnc2sc(-c3ccco3)nn12`, the B-score was -0.595 (inactive).
With `C=CCC1(C(=O)N(C)Cc2ccccc2)CCN(C(=O)OC(C)(C)C)CC1` the figure was 1.32 (inactive).
As for `O=C1CC2(CCCC2)Oc2ccc(Cl)cc21`, the B-score was 0.175 (inactive).
To `Cc1nc(-c2ccccc2)sc1C1(C)CC(c2cccnc2)=NO1` (configuration not stated) belongs 0.641 (inactive).
To `CCOC(=O)CNC(=O)CSc1nnc(COc2ccc(Cl)cc2)n1CC` belongs 0.0208 (inactive).
